Test results published in PubChem BioAssay (EPA / NIEHS).
Records with an inconclusive call do not appear. Calls of active or inactive are those of the source. Rule for the calls, unless noted: active = hit-call score of the fitted dose curve at least 0.9, where 1 is the maximum; inactive = score below 0.9.

Columns and labels:
[1] = read-out: Interleukin-1 alpha (IL1a), IL1A (gene 3552); assay: BSK_BE3C_IL1a: BioMAP Diversity Plus: BE3C Assay for Interleukin-1 alpha (IL1a) Biomarker Activity (AID 2283016); conditions: primary human bronchial epithelial cells; actives raise or lower the signal
In short: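 ELISA read-out of IL-1a from human lung bronchial epithelial primary cells, 24 h post-dose. Gain or loss of signal fitted relative to DMSO negative control.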

[2] = read-out: Monocyte Chemoattractant Protein-1 (MCP1), CCL2 (gene 6347); assay: BSK_3C_MCP1: BioMAP Diversity Plus: 3C Assay for Monocyte Chemoattractant Protein-1 (MCP1) Biomarker Activity (AID 2283017); conditions: primary human endothelial cells (HUVEC); actives raise or lower the signal
In short: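 Primary human umbilical vein endothelial cells (3C system) were exposed to test chemical for 24 h, after which MCP-1 was quantified by ELISA. Activity was fitted bidirectionally against DMSO as negative control and baseline.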

[3] = read-out: Monocyte Chemoattractant Protein-1 (MCP1), CCL2 (gene 6347); assay: BSK_4H_MCP1: BioMAP Diversity Plus: 4H Assay for Monocyte Chemoattractant Protein-1 (MCP1) Biomarker Activity (AID 2283018); conditions: primary human endothelial cells (HUVEC); actives raise or lower the signal
In short: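 HUVEC primary cells, 24 h post-dose, MCP-1 by ELISA. Gain or loss of signal fitted bidirectionally vs DMSO baseline. Cytotoxicity: SRB stain (0.1% after 10% TCA fixation), read 560 nm, parallel cultures.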

[4] = read-out: Human Leukocyte Antigen - DR isotype (HLADR), HLA-DRA (gene 3122); assay: BSK_3C_HLADR: BioMAP Diversity Plus: 3C Assay for Human Leukocyte Antigen - DR isotype (HLADR) Biomarker Activity (AID 2283019); conditions: primary human endothelial cells (HUVEC); actives raise or lower the signal
In short: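 Primary human umbilical vein endothelial cells (3C system) were dosed with compound and cell-surface HLA-DR was quantified by ELISA at 24 h. Activity was fitted bidirectionally against DMSO as negative control and baseline.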

[5] = read-out: Interleukin-8 (IL8), CXCL8 (gene 3576); assay: BSK_3C_IL8: BioMAP Diversity Plus: 3C Assay for Interleukin-8 (IL8) Biomarker Activity (AID 2283020); conditions: primary human endothelial cells (HUVEC); actives raise or lower the signal
In short: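 HUVEC, 3C stimulation; 24 h compound exposure; IL-8 read by ELISA; gain or loss of signal fitted relative to DMSO control.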

[6] = read-out: Monokine induced gamma interferon (MIG), CXCL9 (gene 4283); assay: BSK_3C_MIG: BioMAP Diversity Plus: 3C Assay for Monokine induced gamma interferon (MIG) Biomarker Activity (AID 2283021); conditions: primary human endothelial cells (HUVEC); actives raise or lower the signal;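 for AC50: MIG protein level measured by immunoassay in the treated endothelial cultures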
In short: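 HUVEC, 3C system; 24 h chemical exposure; MIG by ELISA; bidirectional fit vs DMSO baseline.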

[7] = target: human Vitamin D Receptor (VDR), VDR (gene 7421) (UniProt P11473); assay: ATG_VDR_TRANS: Attagene TRANS-FACTORIAL HepG2 Assay for human Vitamin D Receptor (VDR) (AID 2283022; active = hit-call score of the fitted dose curve at least 0.9, where 1 is the maximum)
human Vitamin D Receptor (VDR), VDR (gene 7421), sequence (P11473 whole entry, looked up, the tested form may be a part): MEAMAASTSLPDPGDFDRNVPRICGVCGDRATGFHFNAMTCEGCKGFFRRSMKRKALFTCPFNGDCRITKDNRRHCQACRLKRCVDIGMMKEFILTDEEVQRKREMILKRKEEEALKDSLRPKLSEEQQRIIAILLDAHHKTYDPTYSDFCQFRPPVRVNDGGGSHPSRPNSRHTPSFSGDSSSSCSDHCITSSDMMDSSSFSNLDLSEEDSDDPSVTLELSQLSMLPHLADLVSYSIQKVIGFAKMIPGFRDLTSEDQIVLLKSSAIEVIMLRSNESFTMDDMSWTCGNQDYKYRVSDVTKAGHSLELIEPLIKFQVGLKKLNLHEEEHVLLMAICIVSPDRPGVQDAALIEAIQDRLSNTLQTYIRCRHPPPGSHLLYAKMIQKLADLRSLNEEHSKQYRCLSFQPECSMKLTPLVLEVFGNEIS
In short: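 HepG2 cells were transiently transfected with multiple GAL4-UAS reporter units, so signal reflects exogenous chimeric receptor-Gal4 activity. After 24 h compound exposure, reporter mRNA was measured by RT-PCR, fluorescent labelling and capillary electrophoresis, fitted for gain of signal versus DMSO.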

[8] = BSK_3C_SRB: Viability Assessment in the BioMAP Diversity Plus: 3C Assay (AID 2283023); conditions: primary human endothelial cells (HUVEC);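 note: fitted both ways against DMSO so a hit may be signal rise or drop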
In short: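 Primary human umbilical vein endothelial cells in the 3C system were read 24 h after compound dosing. Total protein was stained with 0.1% sulforhodamine B after 10% TCA fixation and read at 560 nm, with bidirectional fitting against DMSO as baseline.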

[9] = read-out: Matrix Metallopeptidase 1 (MMP1), MMP1 (gene 4312); assay: BSK_BE3C_MMP1: BioMAP Diversity Plus: BE3C Assay for Matrix Metallopeptidase 1 (MMP1) Biomarker Activity (AID 2283024); conditions: primary human bronchial epithelial cells; actives raise or lower the signal
In short: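 ELISA read-out of MMP1 in human lung bronchial epithelial primary cultures, 24 h post-dose; bidirectional curve fit vs DMSO baseline, gain or loss of signal scored.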

[10] = BSK_3C_Vis: BioMAP Diversity Plus: 3C Assay for Morphology Visualization (AID 2283025); conditions: primary human endothelial cells (HUVEC);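 note: fitted both ways so gain or loss versus DMSO counts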;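 for AC50: light microscopy image of cell morphology used as background control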
In short: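 HUVEC, 3C system; light microscopy of morphology at 24 h post-dose. Bidirectional fit vs DMSO baseline. Secondary readout, background-control function.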

[11] = read-out: Pselectin, SELP (gene 6403); assay: BSK_4H_Pselectin: BioMAP Diversity Plus: 4H Assay for Pselectin Biomarker Activity (AID 2283026); conditions: primary human endothelial cells (HUVEC); actives raise or lower the signal
In short: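 HUVEC, 24 h chemical exposure; P-selectin read by ELISA. Bidirectional curve fit vs DMSO baseline; gain or loss of signal scored.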

[12] = BSK_4H_SRB: Viability Assessment in the BioMAP Diversity Plus: 4H Assay (AID 2283027); conditions: primary human endothelial cells (HUVEC);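 note: cells exposed to compound for 24 h before staining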;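 for AC50: curves fitted both ways versus DMSO so AC50 may be loss or gain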
In short: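 HUVEC, 24 h post-dose; 10% TCA fix, 0.1% SRB stain, A560 nm. Total protein = overt cytotoxicity, parallel to biomarker read. Bidirectional fit vs DMSO baseline.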

[13] = BSK_BE3C_SRB: Viability Assessment in the BioMAP Diversity Plus: BE3C Assay (AID 2283028); conditions: primary human bronchial epithelial cells;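 for AC50: fitted both ways so AC50 may mark signal gain or loss versus DMSO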
In short: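 Human primary bronchial epithelial cells were exposed to test chemicals for 24 h. Total protein in parallel cultures was then measured by staining with 0.1% sulforhodamine B after 10% TCA fixation, with absorbance read at 560 nm. Activity was fitted bidirectionally against DMSO.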

[14] = read-out: Thrombomodulin, THBD (gene 7056); assay: BSK_3C_Thrombomodulin: BioMAP Diversity Plus: 3C Assay for Thrombomodulin Biomarker Activity (AID 2283029); conditions: primary human endothelial cells (HUVEC); actives raise or lower the signal
In short: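 HUVEC, 3C conditions; compound 24 h; thrombomodulin by ELISA; bidirectional curve fit vs DMSO baseline; parallel SRB total-protein staining for cytotoxicity.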

[15] = read-out: Urokinase-type plasminogen activator receptor (uPAR), PLAUR (gene 5329); assay: BSK_4H_uPAR: BioMAP Diversity Plus: 4H Assay for Urokinase-type plasminogen activator receptor (uPAR) Biomarker Activity (AID 2283030); conditions: primary human endothelial cells (HUVEC); actives raise or lower the signal
In short: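 Primary human umbilical vein endothelial cells were exposed to chemical for 24 h before cell-surface uPAR was quantified by ELISA. Activity was fitted bidirectionally against the DMSO negative control baseline.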

[16] = read-out: Vascular endothelial growth factor receptor 2 (Homo sapiens) (UniProt P35968); assay: BSK_4H_VEGFRII: BioMAP Diversity Plus: 4H Assay for Vascular endothelial growth factor receptor 2 (VEGFR2) Biomarker Activity (AID 2283031); conditions: primary human endothelial cells (HUVEC); actives raise or lower the signal;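 for AC50: cell-surface VEGFR2 protein level quantified by ELISA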
In short: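 Primary human umbilical vein endothelial cells in the BioMAP 4H system were dosed with test chemical, and 24 h later VEGFRII was measured by ELISA. Activity was fitted bidirectionally against DMSO as negative control and baseline.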

[17] = read-out: Human Leukocyte Antigen - DR isotype (HLADR), HLA-DRA (gene 3122); assay: BSK_BE3C_HLADR: BioMAP Diversity Plus: BE3C Assay for Human Leukocyte Antigen - DR isotype (HLADR) Biomarker Activity (AID 2283032); conditions: primary human bronchial epithelial cells; actives raise or lower the signal
In short: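 Primary human bronchial epithelial cells (BE3C); 24 h chemical exposure; HLA-DR by ELISA; bidirectional curve fit vs DMSO baseline.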

[18] = read-out: Vascular cell adhesion molecule 1 (VCAM1), VCAM1 (gene 7412); assay: BSK_4H_VCAM1: BioMAP Diversity Plus: 4H Assay for Vascular cell adhesion molecule 1 (VCAM1) Biomarker Activity (AID 2283033); conditions: primary human endothelial cells (HUVEC); actives raise or lower the signal
In short: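 HUVEC, 24 h post-dose; VCAM-1 by ELISA. Bidirectional curve fit vs DMSO baseline. Parallel SRB total-protein stain (0.1% SRB after 10% TCA fixation, 560 nm) for cytotoxicity.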

[19] = read-out: Interferon-gamma inducible Protein 10 (IP10), CXCL10 (gene 3627); assay: BSK_BE3C_IP10: BioMAP Diversity Plus: BE3C Assay for Interferon-gamma inducible Protein 10 (IP10) Biomarker Activity (AID 2283034); conditions: primary human bronchial epithelial cells; actives raise or lower the signal
In short: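 ELISA readout of IP-10 in BE3C system: primary human bronchial epithelial cells, 24 h post-dosing; bidirectional curve fit vs DMSO baseline.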

[20] = read-out: Monokine induced gamma interferon (MIG), CXCL9 (gene 4283); assay: BSK_BE3C_MIG: BioMAP Diversity Plus: BE3C Assay for Monokine induced gamma interferon (MIG) Biomarker Activity (AID 2283035); conditions: primary human bronchial epithelial cells; actives raise or lower the signal
In short: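 Dose cells (human primary bronchial epithelial), incubate 24 h, quantify MIG by ELISA, then fit concentration–response in both directions relative to DMSO control.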

Measured: AC50

O=C(O)CCN(C1(C(=O)NO)CCCC1)S(=O)(=O)c1ccc(Oc2ccc(F)cc2)cc1
inactive: [1] | [2] | [3] | [4] | [5] | [6] | [7] | [8] | [9] | [10] | [11] | [12] | [13] | [14] | [15] | [16] | [17] | [18] | [19] | [20]

CC(C)=CCC/C(C)=C\CO
inactive: [1] | [2] | [3] | [4] | [5] | [6] | [7] | [8] | [9] | [10] | [11] | [12] | [13] | [14] | [15] | [16] | [17] | [19] | [20]

CCOCCO
inactive: [1] | [2] | [3] | [4] | [5] | [6] | [8] | [10] | [11] | [12] | [13] | [14] | [15] | [16] | [17] | [18] | [19] | [20]

CC1=CC(=O)CC(C)(C)C1
inactive: [1] | [2] | [3] | [4] | [5] | [6] | [8] | [9] | [10] | [12] | [13] | [14] | [15] | [16] | [17] | [18] | [19] | [20]

CC(=O)c1ccc2c(c1)[C@H](NC(=O)c1ccc(F)cc1)[C@@H](O)C(C)(C)O2
inactive: [1] | [2] | [3] | [4] | [5] | [6] | [8] | [10] | [11] | [12] | [13] | [14] | [15] | [16] | [17] | [18] | [19] | [20]

Cn1c(=O)c2c(ncn2C)n(C)c1=O
inactive: [1] | [2] | [3] | [4] | [5] | [6] | [8] | [10] | [12] | [13] | [14] | [15] | [16] | [17] | [18] | [19] | [20]

Cc1[nH]cnc1C[C@H]1CCc2c(C)c3ccccc3n2C1=O
active: [2] 27.5 µM | [3] 22.9 µM | [4] 29.4 µM | [5] 22.4 µM | [8] 26 µM | [10] 18.4 µM | [11] 21.4 µM | [12] 24 µM | [15] 22.5 µM
inactive: [6] | [7] | [9] | [13] | [14] | [16] | [17] | [19] | [20]

COc1cccc(-c2ccc(/C=C\CN3CCCCCC3)cc2Cl)c1
active: [2] 30.9 µM | [3] 25 µM | [4] 27.8 µM | [5] 31.9 µM | [6] 34.3 µM | [8] 25.8 µM | [9] 4.82 µM | [10] 14.9 µM | [12] 27.9 µM | [15] 26.9 µM | [16] 32.6 µM | [17] 29.4 µM | [18] 28.4 µM | [19] 27.9 µM | [20] 32.7 µM
inactive: [7] | [13] | [14]

O=C(O)CC(O)C(=O)O (centres undefined)
inactive: [1] | [2] | [3] | [4] | [5] | [6] | [8] | [10] | [12] | [13] | [14] | [15] | [16] | [17] | [18] | [19] | [20]

O=C(O)c1cccc(Oc2ccccc2)c1
inactive: [2] | [3] | [4] | [5] | [6] | [7] | [8] | [9] | [10] | [11] | [12] | [13] | [14] | [15] | [16] | [17] | [18] | [19] | [20]

Cc1ccc(O)cc1
inactive: [1] | [2] | [3] | [4] | [5] | [6] | [8] | [9] | [10] | [11] | [12] | [13] | [14] | [15] | [16] | [17] | [18] | [19] | [20]

On1ccccc1=S
active: [1] 4.99 µM | [2] 28.8 µM | [3] 30.8 µM | [4] 12.9 µM | [6] 32 µM | [8] 29.7 µM | [10] 38.4 µM | [12] 14.8 µM | [13] 9.28 µM | [14] 5.96 µM | [15] 19.8 µM | [17] 3.31 µM | [19] 3.8 µM | [20] 5.25 µM
inactive: [5] | [7]

CCOC(=O)CC(CC(=O)OCC)(OC(C)=O)C(=O)OCC
inactive: [2] | [3] | [4] | [5] | [6] | [7] | [8] | [9] | [10] | [11] | [12] | [13] | [14] | [15] | [16] | [17] | [18] | [19] | [20]

Oc1ccc2c(c1)-c1ccccc1C2
inactive: [1] | [2] | [3] | [4] | [5] | [6] | [7] | [13] | [14] | [15] | [16] | [17] | [18] | [19] | [20]
active: [8] 19.6 µM | [10] 39 µM | [12] 10.2 µM
